Source: PubChem BioAssay (National Center for Advancing Translational Sciences (NCATS))
This is a sample that favours compounds with a hit; in the whole collection about 7% have one here.
DRD3 antagonist: qHTS of D3 Dopamine Receptor Antagonist: qHTS | D3R cells, DiscoveRx beta-arrestin luminescence, antagonist mode; stronger effect = lower value | max response, negative = inhibition, % | 360,000 compounds, 2.5% hits | AID 652054, 2013; in the data active means max response below about -50%; inconclusive means no clear call, values can overlap the other calls; further: on the % scale 0 is the no-effect control and ±100 the full control effect
Target sequence (P35462 whole entry, looked up): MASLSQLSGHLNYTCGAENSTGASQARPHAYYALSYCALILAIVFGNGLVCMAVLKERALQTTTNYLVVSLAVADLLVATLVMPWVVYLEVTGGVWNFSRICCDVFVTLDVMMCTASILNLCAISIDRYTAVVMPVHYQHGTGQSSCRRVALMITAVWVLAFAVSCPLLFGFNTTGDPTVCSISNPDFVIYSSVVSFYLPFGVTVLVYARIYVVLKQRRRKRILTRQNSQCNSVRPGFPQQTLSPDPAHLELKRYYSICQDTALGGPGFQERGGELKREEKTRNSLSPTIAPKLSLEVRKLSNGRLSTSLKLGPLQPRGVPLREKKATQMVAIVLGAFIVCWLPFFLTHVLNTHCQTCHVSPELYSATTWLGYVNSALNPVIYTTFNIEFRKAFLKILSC
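Cells expressing the human receptor were seeded at 1500 cells/well, incubated overnight at 37 degrees C in 5% CO2, then exposed to library compounds with dopamine controls for 90 minutes at 37 degrees C before luminescent detection.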
a7 integrin act: qHTS for Activators of Integrin-Mediated Alleviation for Muscular Dystrophy; alpha7betagal myoblasts, beta-gal FDG fluorescence, 48 h; 350,000 compounds, 0.064% hits; Potency, µM (doses to about 38.3 µM), for inactives: at the top dose activation, hits mostly activators; AID 624291, 2012;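 further: potency means the concentration at half of the fitted maximal effect; 100% = response of the positive control SU9516; nearly all actives have a fitted effect of over 60% in size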
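alpha7betagal+/- myoblasts (passage 13, 250/well) treated 48 h at 37C with compounds at 1:260 dilution of DMSO stock. Lysed, then beta-galactosidase activity read as FDG fluorescence (ex 480/em 540) after 30 min, with pre-read for autofluorescence.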
D3 ag: qHTS of D3 Dopamine Receptor Agonist: qHTS | max activation, % | D3R DiscoveRx beta-arrestin cells, luminescence, 90 min | 410,000 compounds, 0.58% hits; in the data active means max activation above about 30%; further: 0% is about no effect
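Agonist-mode cell screen: cells plated at 1500/well and incubated overnight at 37 °C, then exposed to library compounds for 90 min at 37 °C. Detection reagent was added for 30–60 min at room temperature, and luminescence was read.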
ATXN2 expr inh: Primary qHTS for Inhibitors of ATXN expression; HEK-293 ATXN2-luciferase reporter, luminescence, 24 h; Potency, µM (titrated, usually from 57 µM), inactives show at the highest dose activity change, negative = inhibition, most hits filed as inhibitors; 360,000 compounds, 0.72% hits; further: potency means the concentration at half of the fitted maximal effect; on the % scale 0 is the no-effect control and ±100 the full control effect; nearly all actives have a fitted effect of over 55% in size
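ATXN2-luciferase reporter cells (luciferase flanked by upstream and downstream ATXN2 gene portions) were treated 24 h at 37 °C with compounds at up to 57 uM. SteadyGlo luminescence gave expression; GF-AFC fluorescence gave viability.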
IL-1B inflam inh: qHTS for Inhibitors of Inflammasome Signaling: IL-1-beta AlphaLISA Primary Screen | AID 743279, 2014 | activity change, % at 57.5 µM | THP-1 LPS/ATP IL-1B secretion, AlphaLISA, 16 h; stronger effect = lower value | 360,000 compounds, 4.7% hits; in the data active means activity change below about -50%; inconclusive means mostly about -30% to -49%; further: on the % scale 0 is the no-effect control and ±100 the full control effect
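Secreted IL-1B measured by AlphaLISA bead assay after 16 h compound exposure of THP-1 cells; compounds (final up to 57.5 uM) added 1 h before LPS (250 ng/mL) and ATP (1.25 mM) stimulation; lower signal means less secretion.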
S2 tox: Viability Counterscreen for Primary qHTS for Inhibitors of ATXN expression; S2 cells (HEK-293 line with an ATXN2-luciferase reporter) viability, CellTiter-Fluor protease fluorescence, 24 h; Potency, µM (doses to about 56.7 µM), most hits filed as cytotoxic; 400,000 compounds, 0.49% hits; AID 651635, 2014; further: potency means the concentration at half of the fitted maximal effect; nearly all actives have a fitted effect of over 40% in size
An asterisk follows results filed as active; i = inactive; ? = inconclusive; / = no result given; [ ] = remark or other dose. Unless noted, the call rests on the fitted dose curve; in most records, active means well fitted curve in the direction sought with a large enough effect; inconclusive means small, poorly fitted or top-dose-only effect, or another doubt; inactive means no such curve, though single readings can be large; an effect the other way counts as inactive or inconclusive.

SMILES	DRD3 antagonist	a7 integrin act	D3 ag	ATXN2 expr inh	IL-1B inflam inh	S2 tox
CN1CCC/C1=C/C=C1\SC(=S)NC1=O	-64.3*	20.0%	-11.9	35.5%	-20.0	i
COc1ccc(NC(=O)C(NC(=O)Cc2cccs2)c2ccccc2)cc1 (centres undefined)	10.7	-5.3%	9.6	-10.1%	10.4	i
Cc1ccc(NC(=S)Nc2ccc(F)cc2)cc1C	-11.3	0.7%	12.0	-2.9%	-58.0*	?
Cc1cc(C)c2nc3sc(C(=O)N4CCOCC4)c(N)c3cc2c1	?	-48.7%	-9.3	/	61.4	?
Cc1ccc(C)c(C(=O)COc2ccccc2[N+](=O)[O-])c1	-23.5	-39.0%	-5.9	-1.0%	-51.3*	i
O=C(Cc1ccccc1)Nc1ccccc1C(=O)N1CCN(c2ccccc2)CC1	-7.7	8.0%	-2.2	8.5%	0.0	i
O=[N+]([O-])c1cccnc1S(=O)(=O)c1ccccc1	-73.6*	-62.0%	-8.6	-30.7%	-97.3*	?
CC(C)(C)c1ccc(C(=O)Nc2ccc(F)cc2)s1	-7.4	1.3%	-2.5	32.8%	-61.8*	?
COc1ccc(-c2nc(CCNC(=O)c3cccs3)cs2)cc1OC	/	/	-6.8	/	/	/
Cc1ccc(-c2cc(-c3ccc(F)cc3)n[nH]2)c(O)c1	-14.0	3.0%	0.1	167.7%	-61.3*	i
NC(c1ccccc1)c1csc(NC(=O)Nc2cccc(Cl)c2)n1 (centres undefined)	3.6	/	-8.8	?	-104.1*	?
CCOC(CNC(=O)c1ccc(N2CCc3ccccc32)c([N+](=O)[O-])c1)OCC	-66.9*	-31.8%	-11.9	-12.8%	-18.7	i
COc1ccc(C(CNC(=O)COc2ccccc2)N2CCCCC2)cc1 (centres undefined)	-115.8*	-10.7%	-28.6	1.4%	0.0	i
N#C/C(=C\C=C\c1ccccc1)C(=O)NCc1cccnc1	2.7	-51.1%	0.0	-15.8%	-89.1*	i
CCN(C(=O)COC(=O)CCC(=O)c1cccs1)c1ccccc1	-6.6	-8.2%	8.7	1.9%	-0.6	i
COc1cc2c(cc1OC)C(C)N(C(=O)c1cc3c(s1)-c1c(C)cccc1OC3)CC2 (centres undefined)	7.5	-23.4%	1.0	?	-0.7	?
O=C(CCNC(=O)Cn1ccc2ccccc2c1=O)NCCN1CCN(c2cccc(Cl)c2)CC1	-60.5*	-3.6%	3.4	-13.7%	-16.8	i
Cc1cccc(NC(=O)c2sc3nc4c(c(-c5cccs5)c3c2N)CN(C)CC4)c1	-4.3	-39.4%	-10.6	?	-86.2*	i
CCOc1ccccc1N(C(=O)c1ccco1)C(C(=O)NC1CCCC1)c1cccs1 (centres undefined)	-10.8	-0.5%	1.8	-0.9%	-1.6	?
CCOc1cc(C#N)c(NC(=O)c2ccc(OC)c(S(=O)(=O)N3CCCC3)c2)cc1OCC	/	/	0.9	-4.4%	/	i
COc1ccc(Br)cc1CNC(=O)CN1C(=O)CCCc2ccccc21	/	/	-13.5	-16.8%	/	i
Cc1ccc(C(C)C)c(OCCCCN2CCNCC2)c1	?	0.0%	-21.3	/	-58.5*	?
C[C@@H]1CN([C@@H](C)CO)C(=O)c2cc(Br)cnc2O[C@@H]1CN(C)C(=O)Nc1ccc(F)cc1	-11.6	13.0%	3.4	-9.4%	?	i
CCCC[C@@H]1CNC(=O)C(=O)N1CCCc1cc(OC)c(OC)c(OC)c1	31.7	23.6%	30.5*	-1.2%	-0.4	i
Nc1c(-c2ccccc2)cnn1-c1cccc(C(F)(F)F)c1	0.0	2.0%	2.6	74.2%	-8.2	i
SMILES	DRD3 antagonist	a7 integrin act	D3 ag	ATXN2 expr inh	IL-1B inflam inh	S2 tox
CN1CCN(CC(=O)Nc2c(C(=O)c3ccccc3)oc3ccccc23)CC1	6.0	-68.0%	-6.7	?	-71.1*	i
C=CCN1CC(O)=C(c2nc3ccccc3[nH]2)C1=N	6.6	-17.4%	15.5	32.5%	-6.5	i
CCc1cccc(NC(=O)c2c(C)oc3ncnc(N4CCCCC4)c23)c1	/	/	-4.0	-31.5%	/	?
Cc1nc(-c2ccc(F)cc2)sc1CCNC(=O)C(=O)Nc1ccc2c(c1)OCO2	/	/	0.5	-3.3%	/	i
COc1ccccc1N(C(=O)c1ccco1)C(C(=O)NC1CCCCC1)c1cc(OC)c(OC)c(OC)c1 (centres undefined)	-9.2	-15.5%	-4.5	-5.4%	2.6	i
Cc1c(Cl)cccc1NC(=O)CSc1ncc(S(=O)(=O)c2ccc(C(C)C)cc2)c(=O)[nH]1	/	/	-4.5	-3.7%	/	i
COc1ccc(OCC(=O)NNc2c3ccccc3nc3ccccc23)cc1	4.2	-4.6%	3.2	?	-51.0*	?
COc1ccccc1NC(=O)C(=O)Nc1ccccn1	-83.6*	-2.2%	-4.2	60.0%	8.6	i
COc1ccc2occ(C(C)=O)c2c1	-6.7	12.9%	-1.9	-3.4%	-8.3	i
N#C/C(=C\c1ccc[nH]1)C(=O)NC1CC1	-6.3	-2.3%	5.1	2.5%	-5.1	i
Cc1ccc2nc(-c3ccc(Cl)cc3)c(CC3CCCCC3)n2c1	10.5	/	-1.7	8.1%	-2.8	?
COC(=O)c1ccc(CNCC(O)COc2ccc(-c3ccccc3)cc2)cc1 (centres undefined)	3.2	-7.7%	-14.4	-1.4%	14.2	i
COc1ccc(Nc2nc(N)c(C(=O)c3ccc(OC)cc3)s2)cc1	-24.1	-36.7%	-6.9	?	-74.3*	?
COCC(=O)NC1CC2CCCC(C1)N2Cc1ccccc1 (centres undefined)	-77.5*	12.8%	2.2	3.9%	-9.7	i
CCN(CC(=O)NC)S(=O)(=O)c1ccc(C)cc1	18.6	16.9%	-1.5	-3.8%	10.5	i
O=C(CNC(=O)c1ccc(Br)cc1)NC1CC1	14.5	-2.1%	6.5	/	-3.2	i
CCCCn1c(NC(=O)c2ccccc2Cl)c(C#N)c2nc3ccccc3nc21	?	-43.3%	3.9	?	-97.9*	i
Cc1ccc(-n2ncc3c2CC(C)(C)CC3NC(=O)c2ccccn2)cc1 (centres undefined)	7.8	-2.7%	3.4	-18.1%	-81.0*	i
